Source: PubChem BioAssay AID934 (National Center for Advancing Translational Sciences (NCATS), 2007)
Inconclusive results are not listed. Unmarked numbers belong to inactive results. Calls of active or inactive are those of the source. Calls come from the whole dose curve; as a rule, active = well fitted activation curve with a large enough effect; inconclusive = small, poorly fitted or top-dose-only effect; inactive = flat fitted curve, though single readings scatter.

Test: Parental Cell Counter Screen for Stat Signaling Pathway Assay
Conditions: ME-180 (cervical carcinoma) parental cells, blue fluorescence artefact counter-screen; series mostly up to 38.3 µM; activity (fluorescence increase): at the top concentration
Summary of the method: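 Fluorescence at 405 nm excitation, 460 and 530 nm emission, was read after 2.5 hr at room temperature with LiveBLAzer detection mix. Before that, parental ME-180 cells without the reporter were plated overnight, then exposed to compound and 40 pM IL-6 (final) for 5 hr at 37 C.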

Row | SMILES | activity (fluorescence increase) [%] | Potency
1 | C=C1C(=O)O[C@@H]2[C@H]3O[C@]3(C)CCC=C(C)CC[C@@H]12 | -1.87 | 
2 | CC(=O)Oc1ccc(C(c2ccc(OC(C)=O)cc2)c2ccccn2)cc1 | 10.2 | 
3 | COc1cccc2c1C(=O)c1c(O)c3c(c(O)c1C2=O)C[C@](O)(C(=O)CO)C[C@H]3O[C@@H]1C[C@H](N)[C@H](O)[C@H](C)O1 | 10.3 | 
4 | OC[C@@H]1O[C@@H](n2cnc3c(SCc4ccccc4)ncnc32)[C@@H](O)[C@H]1O | 0.926 | 
5 | Cn1c(N2CCOCC2)nc2c1c(=O)n(Cc1ccc(Cl)c(Cl)c1)c(=O)n2C | 13 | 
6 | COc1ccc2[nH]c3c(N4CCN(Cc5ccc6c(c5)OCO6)CC4)ncnc3c2c1 | 9.26 | 
7 | CN(C)CCCn1c2c3ccccc3ccc2c2oc(=O)c3ccccc3c21 |  | 12.6 µM (active)
8 | O=C(O)c1c(Br)c(Br)c(Br)c(Br)c1C1c2ccc(O)cc2Oc2cc(O)ccc21 | 8.49 | 
9 | CC[C@@H]1CN2CCc3cc(OC)c(OC)cc3[C@H]2C[C@@H]1C[C@@H]1NCCc2cc(OC)c(OC)cc21 | 9.35 | 
10 | COc1ccc(C[C@@H]2C(=O)N[C@H](C)C(=O)N(C)[C@@H]3Cc4ccc(cc4)Oc4cc(ccc4O)C[C@H](C(=O)N[C@@H](C)C(=O)N[C@H](C)C(=O)N2C)N(C)C3=O)cc1 | 10.4 | 
11 | CC1CCN(CC[S-])CC1.O.O.[Cl][Pt] | 28.3 | 
12 | CN(C)S(=O)(=O)c1ccc2c(c1)/C(=C/c1cc3c([nH]1)CCCC3)C(=O)N2 | 1.89 | 
13 | Nc1ncnc2c1ncn2[C@@H]1O[C@@H](CO)[C@H](O)[C@@H]1O | 11.2 | 
14 | Nc1ncnc2c1ncn2[C@@H]1O[C@H](COP(=O)(O)O)[C@@H](O)[C@@H]1O | -3.74 | 
